ChEMBL document CHEMBL1157539, “Thousands of chemical starting points for antimalarial lead identification” (Nature, 2010)

Experiments:
Format in all cases: functional
Plasmodium falciparum [1] = test: GSK_TCMDC: Inhibition of Plasmodium falciparum 3D7 in whole red blood cells, using parasite LDH activity as an index of growth. Test compounds present at 2uM
Plasmodium falciparum [2] = test: GSK_TCMDC: Inhibition of Plasmodium falciparum Dd2 in whole red blood cells, using parasite LDH activity as an index of growth. Test compounds present at 2uM
HepG2 = test: GSK_TCMDC: Percent inhibition of human HepG2 cell line. Test compounds present at 10uM.

SMILES | Inhibition (Plasmodium falciparum [1]) [%] | Inhibition (Plasmodium falciparum [2]) [%] | Inhibition (HepG2) [%]
Cc1[nH]c(C)c(-c2ccc(C#Cc3ccc(F)cc3F)cc2)c(=O)c1Br | 97 | 98 | 11
Cl.O=C(NCCCCN1CCC(c2ccc(OC(F)(F)F)cc2)CC1)c1ccc(NC(=O)c2ccc(Cl)cc2)cc1 | 99 | 98 | 24
O=C(Nc1cccc(-c2ccc(CN3CCCC3)cc2)c1)c1cccc(F)c1.O=C(O)C(F)(F)F | 99 | 17 | 20
COc1ccc(N2C(N)=NC(N)=NC2(C)C)cc1OC.Cl | 95 | 0 | 13
CC(CNC1CCN(CCn2c(=O)ccc3ccc(F)cc32)CC1)c1ccccc1 (stereo not drawn) | 85 | 4 | 0
Cc1cc(-c2ccc(Cl)cc2)c2c(N)c(C(=O)Nc3ccc(F)cc3)sc2n1 | 97 | 87 | 12
CN=C(NC)c1cccc(NC(=O)C=Cc2ccc(C=CC(=O)Nc3cccc(C(=NC)NC)c3)cc2)c1.Cl | 98 | 99 | 21
COc1cc(OCCCN(C)Cc2ccc(OC)c(OC)c2)ccc1NC(=O)c1cccc2c(O)c3cccc(F)c3nc12 | 94 | 62 | 10
O=C(O)C(F)(F)F.O=S(=O)(NCCN1CCCC1)c1cccc(-c2cccc(CNCc3ccccc3)c2)c1 | 97 | 73 | 32
COc1ccc(CCNCCCCCCNCCc2ccc(Cl)c3ccccc23)cc1OC.Cl | 100 | 28 | 100
CCN(CC)S(=O)(=O)c1ccc(C=CC(=O)Nc2cc(Cl)ccc2N2CCOCC2)cc1 | 90 | 65 | 3
O=C(O)C(F)(F)F.c1cc(CN2CCCCC2)cc(-c2ccc(-c3nc4ccccc4[nH]3)s2)c1 | 100 | 100 | 11
CN1CCC(NCc2cccc(-c3cnc(NCc4ccccc4)nc3)c2)CC1.O=C(O)C(F)(F)F | 100 | 67 | 12
Cc1[nH]c(C)c(-c2cc3ccccc3o2)c(=O)c1Cl | 92 | 13 | 1
O=C(Nc1ccc2ccccc2c1)c1ccc(CN2CCC(Cc3ccccc3)CC2)cc1 | 95 | 10 | 38
Cc1cc2nc(N/C(N)=N/C(=O)NC3CCCCC3)nc(C)c2cc1C | 94 | 98 | 20
COc1cccc(CNC[C@@H](O)[C@H](Cc2ccccc2)NC(=O)c2cc(C(C)C)cc(N3CCCC3=O)c2)c1 | 95 | 61 | 1
C=CCn1c(Sc2ccc(C#N)c([N+](=O)[O-])c2)nnc1-c1cccc(Cl)c1 | 97 | 54 | 41
COc1cc(NC(=O)N2CCc3cc(OC)c(OCCN4CCCCC4)cc32)cc(C(F)(F)F)c1.O=C(O)C(=O)O | 93 | 10 | 9
Cl.Nc1nc(N)c2c(ccc3nn(Cc4cccnc4)cc32)n1 | 96 | 0 | 41
Cc1ccc(NC(=O)c2ccc3ncccc3c2)cc1OC1CCN(Cc2ccco2)C1.O=C(O)C(F)(F)F (stereo not drawn) | 86 | 42 | 9

SMILES | Inhibition (Plasmodium falciparum [1]) [%] | Inhibition (Plasmodium falciparum [2]) [%] | Inhibition (HepG2) [%]
O=[N+]([O-])c1ccccc1C=NN=c1cc[nH]c2ccccc12 | 100 | 98 | 3
O=C(/C=C/c1ccc(C(F)(F)F)cc1)N1CCC(CCN2CCC(c3c[nH]c4ccccc34)CC2)CC1 | 100 | 77 | 70
O=C(Cn1c(CCc2cccc(F)c2F)cc(=O)c2cccnc21)N(CCN1CCCC1)Cc1ccc(-c2ccc(C(F)(F)F)cc2)cc1.O=C(O)C(O)C(O)C(=O)O | 99 | 64 | 48
COc1cc(Cl)c(C)cc1-n1cc(C(=O)c2cc(Br)ccc2O)cc(C#N)c1=O | 95 | 35 | 3
CC(CCc1ccccc1)NCC(O)c1ccc2c3c(cccc13)C(=O)N2C.Cl (stereo not drawn) | 99 | 57 | 37
Br.COc1ccc(OCCCCON2C(=N)N=C(N)NC2(C)C)cc1 | 92 | 95 | 54
Cc1noc(C)c1C(=O)N1CCc2cc3nccc(N4CCN5CCC[C@H]5C4)c3cc21 | 93 | 9 | 7
COc1cc2c(cc1OC)C(c1ccc(Br)cc1)CN(C)CC2.Cl (stereo not drawn) | 86 | 0 | 8
O=C(O)C(F)(F)F.O=C1CCCN1CCCNCc1ccc(-c2cccc(-c3nc4ccccc4[nH]3)c2)cc1 | 96 | 0 | 19
Cc1ccc(C)c(S(=O)(=O)NCC2CCN(Cc3ccc(O)cc3)CC2)c1.O=C(O)C(F)(F)F | 87 | 57 | 16
Cc1nnsc1C(=O)Nc1ccc(-c2cccc(-c3nc4cccc(C)c4[nH]3)c2)cc1 | 98 | 47 | 23
CCCC1(NC[C@@H](O)[C@H](Cc2ccccc2)NC(=O)c2cc(NCC)cc(N3CCCCS3(=O)=O)c2)CCCCC1.Cl | 100 | 98 | 4
CN(C)C(=O)C(CC(=O)NCc1ccccc1Cl)N(C)C.CN(C)C(=O)CC(C(=O)NCc1ccccc1Cl)N(C)C.O (stereo not drawn) | 96 | 2 | 7
COc1ccccc1C1CCN(C2CCC(NC(=O)c3cc4cc(C(C)C)ccc4[nH]3)CC2)CC1 (stereo not drawn) | 100 | 98 | 100
CN(C)Cc1ccc(O)c(-c2ccc(C(C)(C)C)cc2)n1.Cl | 86 | 25 | 0
COc1ccccc1C(C)NCC(=O)Nc1cc(C(F)(F)F)ccc1Cl (stereo not drawn) | 97 | 85 | 4
COCCNCc1cccc(-c2ccc3c(Nc4ccc(Oc5cccnc5)cc4)ccnc3c2)c1 | 100 | 99 | 58
O=C(Nc1ccc2oc(-c3ccc(Cl)cc3Cl)nc2c1)c1ccc([N+](=O)[O-])o1 | 95 | 78 | 39
CN1CCC=C(C(=O)NCC(C)(C)c2nc(-c3ccc(Cl)c(O)c3)c(-c3ccncc3)[nH]2)C1.Cl | 96 | 96 | 39
O=C(Nc1ccc(Cn2ncc(N3CCCNCC3)c(Cl)c2=O)cc1)Nc1ccc(C(F)(F)F)cc1.O=C(O)C(F)(F)F | 90 | 58 | 12
COC(=O)c1cccc(NC(=O)NC2CCN(c3ccnc(NCc4ccc(F)cc4)n3)CC2)c1 | 93 | 39 | 29

SMILES | Inhibition (Plasmodium falciparum [1]) [%] | Inhibition (Plasmodium falciparum [2]) [%] | Inhibition (HepG2) [%]
CC(C)NCc1cccc(-c2ccc(NC(=O)c3cccc(C#N)c3)cc2)c1.O=C(O)C(F)(F)F | 100 | 95 | 22
CCOc1c(Br)cc(C)cc1CNCCCNc1nc2ccccc2[nH]1.Cl | 93 | 5 | 24
O=C(O)C(F)(F)F.OCC1CCN(Cc2cccc(-c3ccc(-c4nc5cc(F)ccc5[nH]4)cc3)c2)CC1 | 100 | 86 | 11
CNCc1cccc2nc(-c3ccc(Cc4cc(Cl)ccc4OCC(C)C)o3)[nH]c12.Cl | 97 | 23 | 20
COc1cc(F)c2ncc(Cl)c([C@H](O)CN3CCC(NCc4ccc5c(n4)NC(=O)CO5)CC3)c2c1.Cl | 99 | 99 | 14
COC(=O)c1ccc(NC(=O)Nc2cccc(CCNCc3ccccc3)c2)cc1.O=C(O)C(F)(F)F | 96 | 10 | 2
COc1ccc(Nc2nc(NC3CCN(C)CC3)cc(-c3ccc(OC)cc3)n2)cc1 | 100 | 51 | 62
CCCC(C)NC[C@@H](O)[C@H](Cc1ccccc1)NC(=O)c1cc(NCC)cc(N2CCCCS2(=O)=O)c1.Cl (stereo partly drawn) | 100 | 98 | 0
COc1ccc2nccc(N(C)CC3(O)CCN(CCc4ccc5c(c4)NC(=O)CS5)CC3)c2n1.Cl | 91 | 67 | 10
COCCn1c(-c2cccc(Cl)c2)nn(-c2ccc([N+](=O)[O-])cc2C#N)c1=S | 100 | 100 | 7
COCc1cc(C)nc2sc(C(=O)Nc3cc(C(C)(C)C)ccc3O)c(N)c12 | 85 | 57 | 0
CCN(CC)CCN(CCCc1ccc(-c2ccc(C(F)(F)F)cc2)cc1)C(=O)Cn1c(CCc2cccc(F)c2F)nc(=O)c2c1CCC2.O=C(O)C(O)C(O)C(=O)O | 92 | 27 | 38
CC12CN3CC(C)(CN(C1)C3c1cc(Br)ccc1O)C2O (stereo not drawn) | 98 | 2 | 5
Cl.N=C(N)c1ccc(Nc2nc(Nc3ccc(-c4ccccc4)cc3)ncc2[N+](=O)[O-])cc1 | 99 | 35 | 11
CC[C@H](C)CNC(=O)c1ccnc(-c2cccc(CN(C)C3CCN(C)CC3)c2)c1.O=C(O)C(F)(F)F | 100 | 33 | 0
Nc1c2c(nc3ccc(NC(=O)c4ccccc4)cc13)CCCC2 | 99 | 8 | 0
COc1ccc2nc3cc(Cl)ccc3c(NCCCCCCNc3c4ccc(Cl)cc4nc4ccc(OC)cc34)c2c1.Cl.Cl.Cl.Cl | 96 | 79 | 20
COc1ccc(N2CCN(c3nc(Nc4ccc(NC(C)=O)cc4)nc(N4CCCC4)n3)CC2)cc1 | 91 | 38 | 0
CCCc1cc(NC2CCN(C)CC2)nc(Nc2ccc(C)cc2)n1 | 100 | 20 | 25
